M1 PAM parental: nonselective calcium activators in parental CHO-K1 cells, primary screen, counter-screen for M1 PAM project, cell-based, Fluo-8 calcium fluorescence, full deck, 1536-well; activation, % at 3 µM; ATP EC20; 0% at ATP EC20, 100% at ATP max; AID 602247, 2012; 360,000 tested, 0.02% active;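 active = activation above the run cutoff, the mean activation of all test compounds plus 3 SD, cut at about 40% in these data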;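 note: peak over basal fluorescence ratio in a 140 s read after ATP addition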
CHO-K1 Ca ag: counter-screen for M1 agonists: effect in parental CHO-K1 cells | 360,000 tested, 0.48% active | activation, % at 3 µM | Fluo-8 calcium fluorescence; scaled to maximal ATP response, vehicle zero | AID 602248, 2012; in the data active = activation above about 15%;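 note: untransfected CHO-K1 host cells lacking M1 receptor as counterscreen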
CHO-K1 Ca antag: M1 antagonist counterscreen hit in parental CHO-K1 cells. ATP-induced calcium, Fluo-8 fluorescence. inhibition, % at 3 µM. 360,000 tested, 0.6% active. AID 602250;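 active = inhibition above a per-plate cutoff, the plate's mean sample inhibition plus 3 SD, cut at about 24% in these data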;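 note: 0% = DMSO plus EC80 ATP and 100% = DMSO alone without ATP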
CHRM1 PAM: human M1 muscarinic receptor positive allosteric modulators, primary screen, CHO-K1 cells, Fluo-8 calcium fluorescence, 1536-well; 360,000 tested, 0.088% active; CHO-K1 hM1, ACh EC20; 0% = ACh EC20, 100% = maximal ACh; AID 588819, 2011; Muscarinic acetylcholine receptor M1 (Homo sapiens), P11229; activation, % at 3 µM; in the data active = activation above about 19%, passing the limit was not always enough
Target sequence (P11229 whole entry, looked up): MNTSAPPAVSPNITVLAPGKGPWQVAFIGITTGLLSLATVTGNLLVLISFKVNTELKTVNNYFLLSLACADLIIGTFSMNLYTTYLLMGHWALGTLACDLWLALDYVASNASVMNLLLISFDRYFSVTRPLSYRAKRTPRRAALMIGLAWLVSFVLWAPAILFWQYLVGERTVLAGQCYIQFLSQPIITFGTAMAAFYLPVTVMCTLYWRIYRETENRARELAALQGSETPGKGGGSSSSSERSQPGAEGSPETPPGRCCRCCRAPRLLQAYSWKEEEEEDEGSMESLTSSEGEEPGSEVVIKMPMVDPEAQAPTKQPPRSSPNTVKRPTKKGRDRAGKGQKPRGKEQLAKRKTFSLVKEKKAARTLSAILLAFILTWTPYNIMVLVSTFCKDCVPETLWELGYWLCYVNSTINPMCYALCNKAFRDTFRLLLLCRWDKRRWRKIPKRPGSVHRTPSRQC
M1 ag: human M1 muscarinic receptor agonists, primary screen, Fluo-8 calcium fluorescence, CHO-K1 cells, HTS. CHO-K1 hM1, agonist mode; 0% DMSO, 100% acetylcholine EC100. 360,000 tested, 0.33% active. Muscarinic acetylcholine receptor M1 (Homo sapiens), P11229. activation, % at 3 µM. AID 588814, 2011;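 active = activation above the run's mean compound activation plus 3 SD, cut at about 16% in these data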;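 note: peak over basal fluorescence ratio within a 140 s kinetic read after compound addition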
M1 antag: human M1 muscarinic receptor antagonists, primary screen, CHO-K1 cells, Fluo-8 calcium fluorescence, 1536-well; Muscarinic acetylcholine receptor M1 (Homo sapiens), P11229; CHO-K1 hM1, ACh EC80 antagonist; inhibition, % at 3 µM; 360,000 tested, 1.3% active;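 active = percent inhibition above its own plate's cutoff, namely the mean of that plate's compound wells plus 3 SD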;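 note: peak over basal fluorescence ratio during 140 s after agonist addition; 0% = ACh EC80 plus DMSO and 100% = DMSO alone without agonist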
Active calls of the source: *; x = no result given. Hits are enriched below; roughly 2.3% of the tested compounds scored in any of these assays.

SMILES | M1 PAM parental | CHO-K1 Ca ag | CHO-K1 Ca antag | CHRM1 PAM | M1 ag | M1 antag
O=C(OCCN1C(=O)c2cccc3c(N4CCOCC4)ccc(c23)C1=O)c1ccccc1Cl | -7 | 18* | 23 | -24 | 15 | 44*
Cc1ccc(OCC(=O)c2cc(C)n(CC(F)(F)F)c2C)c([N+](=O)[O-])n1 | -2 | 3 | -7 | 8 | 1 | -4
CN(CC/C=C1/c2ccccc2CSc2ccccc21)CCCO | 16 | 2 | -6 | -23 | -9 | 89*
C(#CCN1CCCC1)CC(c1ccccc1)c1ccccc1 | 3 | 7 | -8 | -32 | -13 | 100*
COc1ccccc1N(C)S(=O)(=O)c1ccc(C(=O)N2CCCc3ccccc32)cc1 | 5 | 16* | 4 | -12 | -3 | 15
N#C/C(C(=O)NCc1ccccc1)=C1/N=C(NC(=O)c2ccco2)c2ccccc21 | 18 | 17* | -4 | 6 | -3 | -7
O=C(/C(=C/c1ccc(Cl)cc1)c1nc2ccccc2[nH]1)c1ccccc1 | 16 | 1 | -11 | -21 | 0 | 94*
O=C(Nc1ccn(C2CCC(CO)O2)c(=O)n1)c1ccccc1 (stereo unspecified) | 18 | 1 | -4 | 7 | -5 | -4
N#Cc1cnc2nc1NCCCCCCC2 | -8 | 0 | 10 | 14 | -7 | -21
Oc1ccccc1-c1n[nH]c(-c2ccccc2O)n1 | -5 | 17* | -3 | -8 | 7 | 14
O=S(=O)(NCCS(=O)(=O)N1CCN(c2ccc(F)cc2)CC1)c1ccc(F)cc1 | 3 | 4 | -3 | 3 | 6 | -11
COC(=O)c1cc(NC(=O)Nc2cccc(Cl)c2)ccc1Cl | -5 | 18* | 24* | -17 | 4 | 32*
COc1ccc(CCNC(=O)c2cc3c(=O)n4ccccc4nc3n(Cc3ccco3)c2=N)cc1OC | 14 | 3 | 28* | 0 | -3 | 0
COc1cc(C(C)=O)ccc1OCC(=O)Nc1ccc(S(=O)(=O)N2CCCCC2)cc1 | 3 | 4 | 4 | -13 | -3 | 3
COc1ccc(C(=O)c2sc(Nc3ccccc3)nc2N)cc1 | 32 | 2 | -18 | 12 | 2 | -17
Cc1cc(C)cc(C(O)c2ncc(-c3ccc(F)cc3)[nH]2)c1 (stereo unspecified) | 14 | 1 | -7 | 2 | 0 | -10
C[C@]12CCC(=O)C=C1[C@H](O)C[C@@H]1[C@@H]2[C@@H](O)C[C@@]2(C)[C@H]1CC[C@]2(O)C(=O)CO | -8 | 2 | 33* | 0 | -2 | -25
Cc1c(Br)c([N+](=O)[O-])nn1C(C)C(=O)N1CCc2ccccc2C1 (stereo unspecified) | 7 | 3 | -6 | -23 | -6 | 73*
C=CCOc1ccc(/C=C\c2nc(O)c([N+](=O)[O-])c(=O)[nH]2)cc1OCC | 1 | 1 | -9 | 27* | -4 | -3
Cc1ccc(NC(=S)NC2CCSc3ccccc32)cc1 (stereo unspecified) | -9 | 7 | -1 | -36 | -12 | 79*
Cc1nc(N2CCN(S(=O)(=O)c3cccs3)CC2)c2c(-c3ccccc3)c(C)sc2n1 | 13 | 0 | -8 | 0 | -5 | -6
CC(=O)OC[C@@H]1CN(Cc2ccccc2)C[C@H](n2cnc3c(N4CCN(c5ccccc5)CC4)ncnc32)O1 | 0 | 1 | 1 | -5 | -3 | 13
CCCCC(O)(CCN1CCOCC1)c1ccc(Cl)cc1 (stereo unspecified) | 10 | 0 | -10 | -21 | -8 | 87*
CCOc1cccc2cc(C(=O)NCc3cccnc3)c(=O)oc12 | -9 | 0 | -3 | -5 | -5 | 8
OCCC1CN(C/C(Cl)=C/c2ccccc2)CCN1C1CCCC1 (stereo unspecified) | -4 | 0 | 3 | -30 | -15 | 22*
SMILES | M1 PAM parental | CHO-K1 Ca ag | CHO-K1 Ca antag | CHRM1 PAM | M1 ag | M1 antag
O=C(NN1C(=O)NC2(CCCCC2)C1=O)c1ccc(-c2ccc(Cl)cc2)o1 | -6 | 1 | -15 | -15 | -5 | 29*
Cc1cccc(-c2cccc3nccn23)c1 | 21 | 1 | -15 | -2 | -7 | -4
Cc1ccc(N(C(=O)C2CCCC2)C2C=CS(=O)(=O)C2)cc1 (stereo unspecified) | -2 | 0 | 3 | -7 | -1 | -1
Cc1ccc2nc(C(C)(C)C)c(Cc3cccc(F)c3)n2c1 | 3 | 0 | -3 | -23 | -6 | 14
CCc1ccc(NC(=O)CSc2nc3cc(C(=O)OC)ccc3c(=O)n2Cc2ccco2)cc1 | -1 | 0 | 10 | 5 | -3 | -4
Cc1ccc(C)c(C(O)c2ncc(-c3ccccc3F)[nH]2)c1 (stereo unspecified) | -8 | 1 | 1 | -3 | 0 | 0
CN1CCN(c2cccc3c2S(=O)(=O)N[C@@H](Cc2ccccc2)CO3)CC1 | 11 | 1 | -10 | x | x | x
CC(C)(C)NC(=O)NC(=O)COC(=O)c1ccc(OC(F)F)cc1 | -11 | 0 | 28* | -1 | -7 | 4
COc1cc(C(=O)NNC(=S)NC(=O)c2ccccc2C)cc(OC)c1OC | 6 | 24* | 6 | 0 | 14 | -2
CCC(=O)N1Cc2cc(C(=O)Nc3nccs3)nc(-c3cccc(-c4ccccc4OC)c3)c2[C@@H]1CCO | 2 | 6 | 6 | x | x | x
O=C(NC(=S)NCCC1=CCCCC1)c1ccccc1Br | 19 | 3 | -7 | -6 | -14 | -2
COc1ccc(C(=O)/C=C/c2ccc(N(C)C)cc2)c(OC)c1 | -25 | 82* | 45* | -20 | 69* | 53*
O=C(c1cccs1)N1C[C@@H](O)[C@H](n2cc(-c3ccc(F)cc3)nn2)C[C@@H]1c1ccccc1 | 12 | 2 | 2 | -2 | -4 | 2
O=C(O)c1cccc(S(=O)(=O)Nc2ccccc2N2CCOCC2)c1 | -10 | 0 | -10 | -9 | -3 | 54*
COc1ccc(NC(C)=O)cc1S(=O)(=O)NCc1ccc2c(c1)OCO2 | 12 | 1 | -2 | 18 | 2 | -27
CCN1/C(=C/C=C/c2oc3ccc(-c4ccccc4)cc3[n+]2CC)Oc2ccc(-c3ccccc3)cc21 | -23 | 857* | 102* | -21 | 599* | 103*
COc1cccc(N2CCN(C(=S)Nc3ccccc3OC)CC2)c1 | 10 | 0 | -8 | 10 | -4 | -6
O=C(O)/C=C/C(=O)N1CCN(C(c2ccccc2)c2ccccc2)CC1 | 2 | 2 | -2 | -23 | -6 | 42*
Cn1c(=O)c2[nH]c(CCCCc3nc4ccccc4[nH]3)nc2n(C)c1=O | -7 | 0 | -7 | 6 | -6 | -13

Screening data (PubChem BioAssay)
